From PMC12701074

Each substance was assayed against Histone H2B type 1-L (UniProt Q99880) (assay: cross-link between two proteins; cross-linking mass spectrometry).

Listed as a hit, yes:
Small ribosomal subunit protein eS8, P62241
Large ribosomal subunit protein uL18, P46777
Large ribosomal subunit protein eL6, Q02878
